The whole screen tested about 310,000 compounds, of which about 14,000 (4.5%) showed an effect of 50% or more. Effects have a minus sign here. For the sample, strong results were picked, then their nearest neighbours and some compounds at random.
molecular target: human ether-à-go-go-related gene (hERG) potassium channel (human, UniProt Q12809); test: primary screen, population patch clamp on CHO cells stably expressing hERG; higher = less effect of the substance
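Note: peak tail current of the secondary pulse compared with the same well before compound.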

human ether-à-go-go-related gene (hERG) potassium channel, sequence (Q12809 whole entry, looked up): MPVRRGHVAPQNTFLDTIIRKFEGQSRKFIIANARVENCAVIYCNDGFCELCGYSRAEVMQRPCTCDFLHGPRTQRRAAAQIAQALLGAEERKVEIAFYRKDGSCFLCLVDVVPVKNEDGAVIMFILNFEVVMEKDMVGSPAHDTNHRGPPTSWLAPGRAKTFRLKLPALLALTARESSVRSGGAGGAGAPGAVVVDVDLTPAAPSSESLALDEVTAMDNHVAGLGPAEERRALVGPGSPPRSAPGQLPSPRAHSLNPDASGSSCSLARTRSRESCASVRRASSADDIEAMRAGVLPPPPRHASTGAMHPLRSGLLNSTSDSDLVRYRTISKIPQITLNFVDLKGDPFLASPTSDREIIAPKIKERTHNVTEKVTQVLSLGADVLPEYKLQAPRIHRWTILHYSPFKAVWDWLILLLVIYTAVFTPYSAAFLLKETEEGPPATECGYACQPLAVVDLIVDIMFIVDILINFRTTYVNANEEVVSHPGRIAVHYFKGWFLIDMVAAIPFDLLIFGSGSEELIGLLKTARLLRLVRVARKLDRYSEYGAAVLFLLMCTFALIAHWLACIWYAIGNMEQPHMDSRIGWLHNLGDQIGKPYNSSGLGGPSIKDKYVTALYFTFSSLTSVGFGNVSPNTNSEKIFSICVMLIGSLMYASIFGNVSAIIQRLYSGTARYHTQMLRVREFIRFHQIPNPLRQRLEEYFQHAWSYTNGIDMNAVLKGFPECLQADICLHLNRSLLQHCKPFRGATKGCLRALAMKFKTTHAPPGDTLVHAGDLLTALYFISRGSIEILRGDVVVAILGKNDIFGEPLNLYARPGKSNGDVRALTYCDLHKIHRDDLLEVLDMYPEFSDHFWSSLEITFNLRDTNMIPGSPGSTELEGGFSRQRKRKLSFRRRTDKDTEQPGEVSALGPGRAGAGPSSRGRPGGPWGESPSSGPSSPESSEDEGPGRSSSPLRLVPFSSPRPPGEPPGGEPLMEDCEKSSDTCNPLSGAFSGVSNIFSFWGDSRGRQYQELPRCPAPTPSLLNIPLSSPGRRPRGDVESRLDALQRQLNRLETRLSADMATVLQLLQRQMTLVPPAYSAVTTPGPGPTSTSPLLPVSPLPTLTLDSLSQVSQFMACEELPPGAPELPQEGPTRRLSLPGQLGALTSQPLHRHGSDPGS

SMILES | hERG current change (%, negative = inhibition) at 10uM
O=c1ccc(-c2ccc(S(=O)(=O)Nc3cccc(Br)c3)o2)n[nH]1 | 14.8%
CCCCN(CCCC)C(=O)c1cc(Cl)ccc1[N+](=O)[O-] | -1.4%
CN1C(=O)c2ccccc2Sc2ccc(NC(=O)N3CCOCC3)cc21 | -7.88%
CCc1nc(N2CCCCC2)c2oc3ccccc3c2n1.Cl | 6.57%
O=C(CSc1ncn[nH]1)N1CCN(c2nnc(-c3ccccc3)c3ccccc23)CC1 | -0.967%
Cn1c(=O)n(Cc2ccccc2)c(=O)c2c1nc1n2CCCN1Cc1ccccc1 | -31.1%
N#C/C(=C\c1cn(-c2ccccc2)nc1-c1cccnc1)c1nnc2n1CCCCC2 | -63.2%
CC(=O)c1cccc(N/C=C\c2nnnn2-c2ccc(F)cc2)c1 | 0.338%
Cl.N#C/C=C/N1CCN(Cc2ccc3c(c2)OCO3)CC1 | 1.29%
CCOc1cc(C2Nc3ccccc3C(=O)N2c2ccccc2)ccc1O (centres unmarked) | 4.38%
COc1ccc(CN2CCN(CC(=O)Nc3ccccc3C(=O)NC3CC3)CC2)cc1F | -91.3%
CCc1ccccc1NC(=O)c1cc(=O)c2ccccc2o1 | -1.16%
COc1cc(C=Nc2c(C)cc(C)cc2C)ccc1OC(C)=O | 10.6%
O=C(/C=C/c1ccc2ccccc2n1)N1CCN(c2ccccc2)CC1 | -52.1%
CCCCN(CCCC)C(=O)/C=C/c1cccc([N+](=O)[O-])c1 | -68%
Cc1ccc(OCC(=O)N2CCN(Cc3ccc4c(c3)OCO4)CC2)cc1C | -24.6%
O=C(OCC(=O)N1CCN(C(=O)c2ccco2)CC1)c1ccccc1NCCO | 12.6%
COc1ccc(C(=O)NNC(=O)COc2ccc(Cl)cc2C)cc1S(=O)(=O)N1CCOCC1 | -77.1%
Cc1cc(N2CCN(C(=O)c3ccco3)CC2)n2ncnc2n1 | -30.3%
CNC(=O)c1nn(-c2ccccc2)ccc1=O | -1.51%
CC(C)CC(=O)N1CCN(C(=O)c2cccc(F)c2)CC1 | 0.0457%

SMILES | hERG current change (%, negative = inhibition) at 10uM
Cc1cc(N2CCN(CC(O)C(F)(F)F)CC2)c2ccccc2n1 (centres unmarked) | -40.7%
COc1cc(Cl)ccc1OCc1cc(C(=O)NC(C)Cc2cnccn2)no1 (centres unmarked) | -53.8%
Cc1cc(Cn2nc(C(=O)NCc3cccc(C(F)(F)F)c3)cc2-c2ccccc2)on1 | -57%
CCc1nnc(NC(=O)Cc2ccc(Br)cc2)s1 | 12.4%
CCCCN(C)CCN1C(=O)C2C(C(=O)Nc3ccc(OC)cc3)C3C=CC2(O3)C1C(=O)NC1CCCCC1 (centres unmarked) | -8.93%
Cc1oc(-c2ccccc2)nc1CS(=O)CC(=O)O (centres unmarked) | 10.2%
COc1ccc(Cl)cc1NC(=O)COC(=O)c1c(-c2ccccc2)noc1C | -2.53%
CCOC(=O)CCCCC(=O)c1[nH]c(=O)[nH]c1C[n+]1ccccc1.[Cl-] | 26.4%
CN(C)c1cc[n+](CC(=O)Nc2ccc(Cl)cc2)cc1.[Cl-] | 7.28%
COc1cc(S(=O)(=O)NCc2ccccn2)c(OC)cc1Cl | -1.73%
c1ccc(-c2csc(-c3ccc(-c4csnn4)cc3)n2)cc1 | 17.6%
COc1cc(C(=O)N2CCC(C(=O)Nc3cccc(C(C)=O)c3)CC2)cc(OC)c1OC | -2.12%
CCCC(=O)NC1CCCc2c1cnn2-c1ccc(C)c(C)c1 (centres unmarked) | -72%
O=C(CC1SC(=O)N(Cc2ccccc2Cl)C1=O)Nc1nccs1 (centres unmarked) | -5.31%
CCOc1ccc(CCNC(=O)c2cccc(C#N)c2)cc1OCC | -6.55%
CCN(C1CCCCC1)S(=O)(=O)c1ccc(C(=O)O)cc1 | 6.74%
CCOC(=O)c1c[nH]c2c(C)cc(C)cc2c1=O | -0.349%
CCC(CO)[n+]1c(C)cc(/C=C2\Sc3ccccc3N2Cc2ccccc2)cc1C.[Br-] (centres unmarked) | -75.6%
COc1ccc(C(=O)COC(=O)CCc2ccccc2)cc1 | -11.4%
CNC(=S)NCC(O)c1ccc([N+](=O)[O-])cc1 (centres unmarked) | 5.5%
Cc1oc(-c2cccc(Cl)c2)nc1CN1CCC(C(=O)NCc2cccnc2)CC1 | -60.9%

SMILES | hERG current change (%, negative = inhibition) at 10uM
OCC1(CC2CCCCO2)CCN(C/C=C/c2ccccc2)CC1 (centres unmarked) | -46%
CCN(CC)c1ccc(/C=C2\SC(N)=NC2=O)cc1 | 7.42%
O=C(CCCNC(=O)c1ccc(Cl)cc1)Nc1ccccc1F | 7%
Cc1ccc(NS(=O)(=O)c2cccc(C(=O)NCC(c3cccs3)N3CCOCC3)c2)cc1 (centres unmarked) | -14.3%
CC(C)c1nc(SCC(=O)N2CCCC2)c2c(=O)n(C)c(=O)n(C)c2n1 | -21.8%
O=C(Nc1ccc2nc(C3CC3)n(Cc3ccccc3)c(=O)c2c1)C1CC1 | -6.15%
Cc1ccc(C)c(S(=O)(=O)N2CCN(CC(=O)Nc3sccc3C#N)CC2)c1 | -57.7%
O=C(/C=C/c1ccccc1)NC1CCS(=O)(=O)C1 (centres unmarked) | 18.1%
Cc1c(NC(=S)N/N=C/C=C/c2ccccc2)c(=O)n(-c2ccccc2)n1C | 11.2%
COc1cccc(OC)c1OCCCN1CCC(Cc2ccccc2)CC1.O=C(O)C(=O)O | -80.6%
O=C(Cc1ccccc1)N/N=C/C=C/c1ccccc1[N+](=O)[O-] | 1.71%
O=C(NCc1ccccc1)C1CCCN(S(=O)(=O)c2cccs2)C1 (centres unmarked) | -0.56%
Cc1nnc(NC(=O)CSc2ccc([N+](=O)[O-])cn2)s1 | 17.9%
CC(C)N1CCN(Cc2nc3c(s2)CCCC3)CC1CCO (centres unmarked) | 18.9%
CCCOc1ccc(N2C(=O)C3C(C(C)C)NC4(C(=O)c5ccccc5C4=O)C3C2=O)cc1 (centres unmarked) | -0.496%
C=CCNC(=O)c1onc(CSc2ccc(Cl)cc2)c1C(=O)O | 15.2%
O=C(/C(=N\Nc1ccc([N+](=O)[O-])cc1)Sc1nnnn1-c1ccccc1)c1ccccc1 | 17.9%
CC1=NN(c2ccccc2)C(=O)C1/C=C1\C(=O)NC(=O)N(c2cc(C)cc(C)c2)C1=O (centres unmarked) | 6.47%
O=C(NCCc1ccccc1)C1CCC(Cn2c(=O)c3ccccc3n(Cc3cccnc3)c2=O)CC1 (centres unmarked) | -37.3%
Cc1ccc(-c2nc(NCCCO)c3ccccc3n2)cc1 | -41.2%
O=C(CCSCc1cccc(Cl)c1)NCCc1ccc(Cl)cc1 | 4.09%

SMILES | hERG current change (%, negative = inhibition) at 10uM
Cl.OCCNc1nc(Nc2ccc(O)cc2)nc2ccccc12 | -28.6%
CCc1nnc(NC(=O)CN2CCN(c3ccccc3F)CC2)s1.Cl | -12.9%
CC(=O)c1ccccc1NS(=O)(=O)c1cccc2nonc12 | -52.2%
COc1ccccc1N1CCN(C(=O)c2ccc(Br)s2)CC1.Cl | -46.3%
Cc1noc(C)c1S(=O)(=O)N1CCCC(C(=O)NCc2ccccn2)C1 (centres unmarked) | 3.78%
CCN(CC)N=Nc1ccc(S(=O)(=O)N2CCSC2C(=O)[O-])cc1.[K+] (centres unmarked) | 28.2%
Cc1cccc(C)c1NC(=O)CN1C(=O)COc2ccccc21 | 10.5%
CCOC(=O)C1(CCCc2ccccc2)CCN(Cc2cn(CC)nc2C)CC1 | -74.1%
O=C(Nc1ccccc1)N1CCN(Cc2ccc(Cl)cc2)CC1 | -33.8%
Cc1cc(C(=O)Nc2ccccc2N2CCOCC2)c2ccccc2n1 | -15.5%
COc1ccc(S(=O)(=O)Cc2ccc(C(=O)NC3CC3)o2)cc1 | -2.21%
Cc1ccc2c(c1)nnn2C1CCN(C(=O)Nc2ccccc2C)CC1 | -22.6%
O=C(COc1ccccc1Cl)N1CCCC(N2CCN(c3ccc(F)cc3)CC2)C1 (centres unmarked) | -65.8%
COc1ccc(-n2nnnc2/C(=C/N(C)C)C(=O)c2ccccc2)cc1 | -4.92%
OC(C#CCN1CCCCC1)(c1ccccc1)c1ccccc1 | -24.6%
CC(NC(=O)C(=O)N1CCCCC1)C(c1cccs1)N1CCN(c2ccccc2F)CC1 (centres unmarked) | 1.73%
CCCSc1cc(N2CCCC2)nc(-c2ccccc2)n1 | 15.5%
O=C(CN1C(=O)NC2(CCCC2)C1=O)N1CCN(S(=O)(=O)c2cccc(C(F)(F)F)c2)CC1 | -5.43%
CCOC(=O)c1nn(-c2ccc(F)cc2)c(=O)cc1OCC(=O)N1CCN(c2ccccc2)CC1 | -15.6%
O=C(CN1CCN(C(=O)N2CCOCC2)CC1)Nc1ccc(Br)cc1 | -72.5%
